According to PubChem BioAssay (EPA / NIEHS):
Records with an inconclusive call do not appear. Calls of active or inactive are those of the source. How the source made its calls, unless noted: active means hit-call score of the fitted dose curve at least 0.9, where 1 is the maximum; inactive means score below 0.9.

How the values were obtained:
[1] = molecular target: Oxysterols receptor LXR-alpha (Homo sapiens) (UniProt Q13133); assay: ATG_LXRa_TRANS: Attagene TRANS-FACTORIAL HepG2 Assay for human Liver X Receptor alpha (LXRa) (AID 2282980; active means hit-call score of the fitted dose curve at least 0.9, where 1 is the maximum); details: HepG2 Attagene TRANS reporter, LXRa transactivation
How it was run: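 Read-out: reporter transcript levels by RT-PCR plus capillary electrophoresis, fluorescence intensity. Transiently transfected HepG2, exogenous NR-GAL4 chimera, GAL4-UAS reporters; 24 h compound exposure. Activity = increase over DMSO negative control.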

[2] = ATG_M_32_TRANS: Attagene TRANS-FACTORIAL HepG2 Assay for M32 Transcription Factor (Internal Marker) (AID 2282984; active means hit-call score of the fitted dose curve at least 0.9, where 1 is the maximum;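 further: transcript level of a background control reporter unit measured by RT-PCR and capillary electrophoresis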); details: HepG2 Attagene TRANS M32 internal marker reporter
How it was run: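 Fluorescence-detected mRNA induction, HepG2 liver cells, 24 h after dosing. Multiple GAL4-UAS reporter units introduced by transient transfection; background-control endpoint analysed for gain of signal against DMSO.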

[3] = molecular target: Nuclear receptor subfamily 4 group A member 2 (Homo sapiens) (UniProt P43354); assay: ATG_NURR1_TRANS: Attagene TRANS-FACTORIAL HepG2 Assay for human Nuclear Receptor Related Protein 1 (NURR1) (AID 2282985; active means hit-call score of the fitted dose curve at least 0.9, where 1 is the maximum); details: HepG2 Attagene TRANS reporter, mRNA readout
How it was run: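 Chimeric NR-Gal4 proteins were expressed in human HepG2 cells bearing GAL4-UAS reporter units, and induced reporter mRNA was quantified 24 h post-dosing by RT-PCR and capillary electrophoresis.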

[4] = molecular target: Transcriptional activator Myb (Homo sapiens) (UniProt P10242); assay: ATG_Myb_CIS: Attagene CIS-FACTORIAL HepG2 Assay for human Myeloblastosis (Myb) Proto-Oncogene Transcription Factor (AID 2282986); details: HepG2 Attagene CIS-FACTORIAL Myb reporter transcription; actives raise or lower the signal
How it was run: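 Multiplexed cis-reporter system in HepG2: transient transfection, 24 h treatment, mRNA readout by RT-PCR and capillary electrophoresis. Both increases and decreases are scored versus DMSO negative control.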

[5] = molecular target: Nuclear respiratory factor 1 (Homo sapiens) (UniProt Q16656); assay: ATG_NRF1_CIS: Attagene CIS-FACTORIAL HepG2 Assay for human Nuclear Respiratory Factor 1 (NRF1) Orphan Gene (AID 2282987); details: HepG2 NRF1 cis-element reporter, Attagene multiplex; actives raise or lower the signal
How it was run: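 Endogenous factor activity was captured via cis-element-driven reporter transcripts in HepG2 cells. Following 24 h chemical treatment, transcripts were quantified by RT-PCR and capillary electrophoresis.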

[6] = ATG_NFI_CIS: Attagene CIS-FACTORIAL HepG2 Assay for human Nuclear Factor I (NFI) (AID 2282989); details: HepG2 cis-regulatory reporter, NFI response element transcription; actives raise or lower the signal
How it was run: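 Read-out: reporter mRNA via RT-PCR plus capillary electrophoresis with fluorescence detection. Transiently transfected HepG2 (endogenous TF activity on cis promoters), 24 h compound exposure; gain or loss of signal fitted against DMSO.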

[7] = molecular target: Myc proto-oncogene protein (Homo sapiens) (UniProt P01106); assay: ATG_Myc_CIS: Attagene CIS-FACTORIAL HepG2 Assay for human Myelocytomatosis (Myc) Proto-Oncogene Transcription Factor (AID 2282990); details: HepG2, Attagene cis-reporter transcription factor activity; actives raise or lower the signal
How it was run: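 Multiplexed cis-reporter transcription in HepG2 cells after 24 h chemical treatment. Reporter mRNA measured by RT-PCR and capillary electrophoresis fluorescence; activity fitted bidirectionally against DMSO control.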

[8] = ATG_NF_kB_CIS: Attagene CIS-FACTORIAL HepG2 Assay for human Nuclear Factor Kappa B (NF-kB) (AID 2282991); details: HepG2 Attagene cis-factorial NF-kB reporter mRNA; actives raise or lower the signal
How it was run: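 After 24 h compound incubation, transfected HepG2 cells yield total RNA; reporter cDNA is PCR-amplified, end-labelled with 6-FAM, HpaI-digested and analysed on a genetic analyser. Endogenous factor activity, DMSO-referenced bidirectional fit.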

[9] = ATG_NRF2_ARE_CIS: Attagene CIS-FACTORIAL HepG2 Assay for human Nuclear Factor Erythroid 2 Related Factor 2 (NFR2) response to Antioxidant Response Elements (ARE) (AID 2282992); details: HepG2 Attagene ARE/NRF2 reporter, transcription factor activity; actives raise or lower the signal
How it was run: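 Endogenous transcription factor activity in human liver HepG2 cells is tracked via a cis-element-driven reporter within a multiplexed set. mRNA induction is read by RT-PCR and capillary electrophoresis after 24 h, with DMSO as baseline.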

[10] = ATG_Oct_MLP_CIS: Attagene CIS-FACTORIAL HepG2 Assay for human Octamer-Binding Transcription Factor (Oct) (AID 2282993); details: HepG2 Attagene cis-factorial Oct reporter, mRNA; actives raise or lower the signal
How it was run: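 Read-out: reporter mRNA via RT-PCR plus capillary electrophoresis of 6-FAM-labelled fragments. Transiently transfected HepG2, 24 h exposure, endogenous TF activity on cis elements. Gain or loss of signal fitted relative to DMSO.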

[11] = molecular target: Cellular tumor antigen p53 (Homo sapiens) (UniProt P04637); assay: ATG_p53_CIS: Attagene CIS-FACTORIAL HepG2 Assay for human p53 Transcription Factor (AID 2282994); details: HepG2 p53 cis-element reporter, Attagene mRNA; actives raise or lower the signal
How it was run: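 Steps: transfect HepG2 with multiplexed cis reporter constructs; dose chemicals 24 h; extract RNA, reverse-transcribe, PCR-amplify reporter sequences; FAM-label, HpaI-digest, resolve fragments by CE. Activity fitted both directions relative to DMSO.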

[12] = molecular target: Hepatocyte nuclear factor 4-alpha (Homo sapiens) (UniProt P41235); assay: ATG_HNF4a_TRANS: Attagene TRANS-FACTORIAL HepG2 Assay for human Hepatocyte Nuclear Factor 4 alpha (HNF4a) (AID 2282982; active means hit-call score of the fitted dose curve at least 0.9, where 1 is the maximum); details: HepG2 HNF4a transactivation reporter, mRNA readout
How it was run: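 Using HepG2 liver cells transfected with GAL4-UAS reporter units, chemical-induced mRNA increases were assessed after 24 hours. Fluorescent RT-PCR fragments were separated by capillary electrophoresis and compared with DMSO negative controls.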

[13] = ATG_M_06_TRANS: Attagene TRANS-FACTORIAL HepG2 Assay for M06 Transcription Factor (Internal Marker) (AID 2282983; active means hit-call score of the fitted dose curve at least 0.9, where 1 is the maximum); details: HepG2 Attagene TRANS M06 internal marker reporter
How it was run: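 Read-out: fluorescent reporter cDNA fragments resolved by capillary electrophoresis after RT-PCR and HpaI cut. Source cells were HepG2 carrying transfected multi-reporter GAL4 constructs, dosed 24 h. Increase over DMSO control analysed.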

[14] = BSK_3C_TissueFactor: BioMAP Diversity Plus: 3C Assay for Tissue Factor Biomarker Activity (AID 2282997); details: BioMAP 3C HUVEC, tissue factor biomarker readout; actives raise or lower the signal
How it was run: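 HUVEC, 3C system, 24 h post-dose; Tissue Factor by ELISA; bidirectional fit vs DMSO baseline.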

[15] = BSK_3C_uPAR: BioMAP Diversity Plus: 3C Assay for Urokinase-type plasminogen activator receptor (uPAR) Biomarker Activity (AID 2282998); details: BioMAP 3C HUVEC, uPAR biomarker ELISA; actives raise or lower the signal
How it was run: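 HUVEC primary cells; 24 h post-dose; uPAR by ELISA; gain or loss of signal fitted bidirectionally vs DMSO baseline.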

Measured: AC50

Cellular tumor antigen p53 (Homo sapiens), sequence (P04637 whole entry, looked up, the tested form may be a part): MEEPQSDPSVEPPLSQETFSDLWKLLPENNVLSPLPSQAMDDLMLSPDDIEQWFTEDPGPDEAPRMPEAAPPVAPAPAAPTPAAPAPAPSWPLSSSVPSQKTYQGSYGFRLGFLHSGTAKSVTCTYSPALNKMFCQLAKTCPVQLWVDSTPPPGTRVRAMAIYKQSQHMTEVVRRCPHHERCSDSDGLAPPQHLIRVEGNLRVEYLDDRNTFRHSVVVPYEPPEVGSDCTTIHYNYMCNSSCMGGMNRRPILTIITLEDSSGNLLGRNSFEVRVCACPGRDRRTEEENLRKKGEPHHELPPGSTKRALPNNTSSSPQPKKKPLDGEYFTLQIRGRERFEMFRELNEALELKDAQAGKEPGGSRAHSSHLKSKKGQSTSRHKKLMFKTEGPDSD
Nuclear receptor subfamily 4 group A member 2 (Homo sapiens), sequence (P43354 whole entry, looked up, the tested form may be a part): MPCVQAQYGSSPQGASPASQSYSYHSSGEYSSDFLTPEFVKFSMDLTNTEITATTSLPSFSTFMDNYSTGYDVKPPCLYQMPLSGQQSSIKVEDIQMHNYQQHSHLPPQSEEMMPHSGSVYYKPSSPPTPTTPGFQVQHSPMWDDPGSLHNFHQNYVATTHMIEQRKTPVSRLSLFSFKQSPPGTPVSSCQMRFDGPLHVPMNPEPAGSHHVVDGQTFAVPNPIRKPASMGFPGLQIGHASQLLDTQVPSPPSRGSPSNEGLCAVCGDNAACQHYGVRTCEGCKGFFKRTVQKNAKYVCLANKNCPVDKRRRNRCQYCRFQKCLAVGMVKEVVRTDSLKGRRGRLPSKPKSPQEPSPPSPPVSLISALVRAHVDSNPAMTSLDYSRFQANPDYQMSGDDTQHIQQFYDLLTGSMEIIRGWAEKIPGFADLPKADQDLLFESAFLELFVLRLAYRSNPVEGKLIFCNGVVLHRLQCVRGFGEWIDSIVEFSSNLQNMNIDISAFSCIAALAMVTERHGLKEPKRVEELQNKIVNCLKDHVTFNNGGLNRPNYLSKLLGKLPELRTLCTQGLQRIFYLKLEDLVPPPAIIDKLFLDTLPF
Nuclear respiratory factor 1 (Homo sapiens), sequence (Q16656 whole entry, looked up): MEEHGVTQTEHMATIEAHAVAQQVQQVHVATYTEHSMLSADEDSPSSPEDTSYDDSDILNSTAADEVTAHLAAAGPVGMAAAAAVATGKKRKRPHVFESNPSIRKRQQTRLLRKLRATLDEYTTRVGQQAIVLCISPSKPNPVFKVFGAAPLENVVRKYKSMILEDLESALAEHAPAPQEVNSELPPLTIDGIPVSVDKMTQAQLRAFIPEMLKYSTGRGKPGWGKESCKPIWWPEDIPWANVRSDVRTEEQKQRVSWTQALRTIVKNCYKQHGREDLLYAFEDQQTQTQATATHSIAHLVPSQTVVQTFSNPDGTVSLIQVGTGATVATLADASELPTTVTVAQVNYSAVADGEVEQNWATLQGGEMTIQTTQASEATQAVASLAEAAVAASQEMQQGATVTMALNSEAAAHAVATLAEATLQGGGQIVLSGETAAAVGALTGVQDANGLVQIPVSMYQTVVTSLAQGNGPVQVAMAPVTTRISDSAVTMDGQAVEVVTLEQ
Oxysterols receptor LXR-alpha (Homo sapiens), sequence (Q13133 whole entry, looked up, the tested form may be a part): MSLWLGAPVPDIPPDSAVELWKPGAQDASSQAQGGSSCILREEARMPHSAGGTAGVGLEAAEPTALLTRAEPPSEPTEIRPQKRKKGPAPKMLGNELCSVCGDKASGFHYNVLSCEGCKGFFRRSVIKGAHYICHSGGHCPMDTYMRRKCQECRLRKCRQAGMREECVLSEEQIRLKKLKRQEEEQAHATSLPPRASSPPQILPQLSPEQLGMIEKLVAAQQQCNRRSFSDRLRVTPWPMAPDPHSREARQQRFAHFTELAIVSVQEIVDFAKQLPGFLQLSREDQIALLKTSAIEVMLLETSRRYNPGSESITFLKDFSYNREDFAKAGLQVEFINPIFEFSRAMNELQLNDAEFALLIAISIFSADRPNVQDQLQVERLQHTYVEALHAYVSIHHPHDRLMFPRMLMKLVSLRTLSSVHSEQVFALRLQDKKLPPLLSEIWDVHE
Transcriptional activator Myb (Homo sapiens), sequence (P10242 whole entry, looked up): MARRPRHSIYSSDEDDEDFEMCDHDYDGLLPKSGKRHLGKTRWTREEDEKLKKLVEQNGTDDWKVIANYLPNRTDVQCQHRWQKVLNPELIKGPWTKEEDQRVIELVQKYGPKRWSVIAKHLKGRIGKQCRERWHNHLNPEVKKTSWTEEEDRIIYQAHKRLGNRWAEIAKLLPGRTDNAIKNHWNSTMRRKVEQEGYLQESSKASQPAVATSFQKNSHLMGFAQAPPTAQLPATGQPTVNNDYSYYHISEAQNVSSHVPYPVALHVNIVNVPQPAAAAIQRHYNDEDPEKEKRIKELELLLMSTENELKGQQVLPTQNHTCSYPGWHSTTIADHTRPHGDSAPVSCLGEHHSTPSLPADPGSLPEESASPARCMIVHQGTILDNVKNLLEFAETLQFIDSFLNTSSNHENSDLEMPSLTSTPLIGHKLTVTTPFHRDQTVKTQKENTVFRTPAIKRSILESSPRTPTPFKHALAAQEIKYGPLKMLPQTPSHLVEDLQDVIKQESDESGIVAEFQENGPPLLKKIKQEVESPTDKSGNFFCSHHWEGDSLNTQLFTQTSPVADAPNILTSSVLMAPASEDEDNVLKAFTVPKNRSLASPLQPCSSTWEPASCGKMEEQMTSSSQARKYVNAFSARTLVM
Myc proto-oncogene protein (Homo sapiens), sequence (P01106 whole entry, looked up): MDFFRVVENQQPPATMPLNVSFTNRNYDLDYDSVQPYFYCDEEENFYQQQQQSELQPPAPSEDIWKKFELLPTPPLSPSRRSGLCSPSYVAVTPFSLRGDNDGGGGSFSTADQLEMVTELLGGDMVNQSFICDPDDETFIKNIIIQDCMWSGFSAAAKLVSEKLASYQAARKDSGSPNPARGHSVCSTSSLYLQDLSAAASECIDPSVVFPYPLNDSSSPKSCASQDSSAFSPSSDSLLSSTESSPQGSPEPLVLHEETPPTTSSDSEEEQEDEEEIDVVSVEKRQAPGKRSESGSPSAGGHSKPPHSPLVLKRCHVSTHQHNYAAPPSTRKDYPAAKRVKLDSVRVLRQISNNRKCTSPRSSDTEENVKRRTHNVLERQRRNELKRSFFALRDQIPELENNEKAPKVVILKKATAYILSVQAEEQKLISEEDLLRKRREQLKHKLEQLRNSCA
Hepatocyte nuclear factor 4-alpha (Homo sapiens), sequence (P41235 whole entry, looked up, the tested form may be a part): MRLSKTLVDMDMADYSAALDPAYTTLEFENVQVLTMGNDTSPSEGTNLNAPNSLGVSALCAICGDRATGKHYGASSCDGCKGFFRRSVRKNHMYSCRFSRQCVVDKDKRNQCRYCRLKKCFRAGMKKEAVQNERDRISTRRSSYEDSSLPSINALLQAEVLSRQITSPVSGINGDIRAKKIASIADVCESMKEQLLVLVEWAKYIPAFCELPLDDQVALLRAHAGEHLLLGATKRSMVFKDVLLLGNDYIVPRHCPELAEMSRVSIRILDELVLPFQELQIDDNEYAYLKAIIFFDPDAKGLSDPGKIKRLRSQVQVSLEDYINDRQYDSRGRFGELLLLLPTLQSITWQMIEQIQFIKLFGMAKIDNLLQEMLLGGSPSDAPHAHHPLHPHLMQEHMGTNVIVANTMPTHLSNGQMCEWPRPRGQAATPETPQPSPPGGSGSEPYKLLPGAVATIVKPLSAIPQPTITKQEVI

C=CC#N
inactive: [1] | [2] | [3] | [4] | [5] | [6] | [7] | [8] | [10] | [11]
active: [9] 119 µM

CCCCCCCCCl
inactive: [1] | [12] | [13] | [3] | [4] | [5] | [7] | [8] | [9] | [10] | [11]

COc1ccc(C=O)cc1
inactive: [1] | [13] | [4] | [5] | [6] | [7] | [8] | [9] | [10] | [11]

CCOC(=O)/C=C(C)/C=C/C[C@@H](C)CCCC(C)C
active: [3] 125 µM | [4] 152 µM | [5] 65.2 µM | [6] 180 µM | [7] 182 µM | [8] 43.2 µM | [9] 56.5 µM | [10] 25 µM | [14] 15.6 µM | [15] 33.1 µM
inactive: [13] | [2] | [11]
